# Results published in PubChem BioAssay (NCATS).
# Starred links: 1 amine or outer side, 2 acyl side, 3 side chain; linkers in the order of their positions; H or OH if unused. Positions of bridges follow the written chain, without caps; N, C: chain ends. Non-standard residues stand in square brackets, D forms with d. Residues, ends and D or L forms follow the SMILES beside them. ξ: configuration not given here. *: point of attachment. ΔAla(3-NHCONH2) = NC(=O)NC=C(N)C(=O)O; X1 = NC1=NCCC(C(N[*:1])C(=O)[*:2])N1; ξβ3hOrn = NCCCC(N)CC(=O)*; Dap = NC[CH](N)C(=O)O
# Experiment: qHTS profiling of the MIPE4 collection as inhibitors of Plasmodium falciparum (DD2) proliferation (Rep 2) (AID 743346)
# Conditions: P. falciparum Dd2 in erythrocytes, SYBR Green DNA, 72 h; at 0.217 µM (top of the series)
# Description: Plasmodium falciparum is a virulent malarial parasite that kills 1-2 million people worldwide each year. Transmitted by mosquitoes, the sporozoite form of the parasite enters the blood stream to infect hepatocytes, where they become merozoites that infect red blood cells (erythrocytes). Within erythrocytes, merozoites begin a […] cycle of growth and division, after which the parasite is released to infect new red blood cells. Gametocytes, which form within erythrocytes as well, circulate in the bloodstream and are ingested by the mosquito, thereby completing the life cycle. To profile malarial isolates for differential chemical responses and to identify inhibitors of malarial growth, an assay that measures P. falciparum growth and replication within erythrocytes was employed. This assay uses a DNA binding fluorescent dye (SYBR Green) to detect parasite DNA following cell lysis. Because mature erythrocytes lack DNA, only Plasmodium-derived DNA is detected.
# The SYBR Green viability assay was adapted from a method described previously (Plouffe et al., 2008). For screening 3 ul culture medium was dispensed into 1536 well black clear bottom plates (Aurora Biotechnologies) using a Multidrop Combi (Thermo Fisher Scientific Inc.), 23 nL compounds in DMSO were added by a pin tool (Kalypsys), and 5 ul of erythrocytes infected with P. falciparum (0.3% parasitemia, 2.5% hematocrit final concentration) were added. The plates were incubated at 37 C in a humidified incubator in 5% CO2 for 72 h, and 2 ul lysis buffer (20 mM Tris HCl, 10 mM EDTA, 0.16% saponin, 1.6% triton X, 10X SYBR Green I supplied as 10,000X […] by Invitrogen) was added to each well. The plates were mixed for 25 sec with gentle shaking and incubated overnight at room temperature in the dark. The following morning, fluorescence intensity at 485(14) nm excitation and 535(25) nm emission wavelengths was measured on an EnVision (Perkin Elmer) plate reader. Plate reads were normalized relative to the control inhibitor (0.29 uM artemisinin) and vehicle (DMSO) wells present on each plate and then corrected by an algorithm using vehicle-only control plates at the beginning and end of the compound plate stack.
row,Structure (SMILES),"parasite growth, % of control (lower = inhibition) [%]"
1,NCCCC(N)CC(=O)NCC1NC(=O)C(CO)NC(=O)C(N)CNC(=O)C(C2CCN=C(N)N2)NC(=O)C(=CNC(N)=O)NC1=O (stereo not drawn) (H-[Dap]S[Dap](ξβ3hOrn)[ΔAla(3-NHCONH2)][X1]; lactam 1-C; configuration not given here),121

# Same assay, conditions: P. falciparum Dd2 in erythrocytes, SYBR Green DNA, 72 h; at 28.5 µM
row,Structure (SMILES),"parasite growth, % of control (lower = inhibition) [%]"
1,NCCCC(N)CC(=O)NCC1NC(=O)C(CO)NC(=O)C(N)CNC(=O)C(C2CCN=C(N)N2)NC(=O)C(=CNC(N)=O)NC1=O (stereo not drawn) (H-[Dap]S[Dap](ξβ3hOrn)[ΔAla(3-NHCONH2)][X1]; lactam 1-C; configuration not given here),113

# Same assay, conditions: P. falciparum Dd2 in erythrocytes, SYBR Green DNA, 72 h; at 28.5 µM unless noted
row,Structure (SMILES),"parasite growth, % of control (lower = inhibition)"
1,Cc1cc2c(s1)Nc1ccccc1N=C2N1CCN(C)CC1,49.7%
2,C#CCN(C)[C@H](C)Cc1ccccc1,124%
3,C=C(C)[C@H]1Cc2c(ccc3c2O[C@@H]2COc4cc(OC)c(OC)cc4[C@@H]2C3=O)O1,35.5%
4,CNCC(O)c1ccc(O)cc1 (stereo not given),71%
5,CC1Cc2ccccc2N1NC(=O)c1ccc(Cl)c(S(N)(=O)=O)c1 (stereo not given),84.2%
6,Cc1cccc(C)c1NC(=O)CN1CCCC1=O,129%
7,O=c1[nH]cc(F)c(=O)[nH]1,44.8%
8,CN(C)CCc1ccc(O)cc1,111%
9,CC1=C2C[C@@H]3[C@@H](CC=C4C[C@@H](O)CC[C@@]43C)[C@@H]2CC[C@]12O[C@H]1C[C@H](C)CN[C@H]1[C@H]2C,33.5%
10,OC(Cn1cncn1)(Cn1cncn1)c1ccc(F)cc1F,88.1%
11,Cc1ccnc2c1NC(=O)c1cccnc1N2C1CC1,83.7%
12,COC[C@@H](NC(C)=O)C(=O)NCc1ccccc1,165%
13,CO[C@]12CC[C@@]3(C[C@@H]1[C@](C)(O)C(C)(C)C)[C@@H]1Cc4ccc(O)c5c4[C@@]3(CCN1CC1CC1)[C@H]2O5,19.3% [at 57.2 µM]
14,O=C(OC1C[C@H]2CC[C@@H](C1)[N+]21CCCC1)C(O)(c1ccccc1)c1ccccc1 (stereo not given in full),30.4%
15,COc1ccc(C(CN(C)C)C2(O)CCCCC2)cc1 (stereo not given),42.9%
16,COc1ccc(C(=O)c2c(C)n(CCN3CCOCC3)c3ccccc23)cc1,66.9%
17,CC(C)CC(N(C)C)C1(c2ccc(Cl)cc2)CCC1 (stereo not given),137%
18,NCC1(CC(=O)O)CCCCC1,75.9%
19,Oc1cc(Cl)ccc1Oc1ccc(Cl)cc1Cl,20.6%

row,Structure (SMILES),"parasite growth, % of control (lower = inhibition)"
1,O=C1CC[C@@]2(O)[C@H]3Cc4ccc(O)c5c4[C@@]2(CCN3CC2CC2)[C@H]1O5,64.4%
2,C[C@@H]1O[C@@H](O[C@H]2C[C@@H](O)[C@]3(CO)[C@H]4[C@H](O)C[C@]5(C)[C@@H](C6=CC(=O)OC6)CC[C@]5(O)[C@@H]4CC[C@]3(O)C2)[C@H](O)[C@H](O)[C@H]1O,124%
3,CCN(C)C(=O)Oc1cccc([C@H](C)N(C)C)c1,69.6%
4,Cc1cc(SCc2sc(-c3ccc(C(F)(F)F)c(F)c3)nc2C)ccc1OCC(=O)O,50.9%
5,CC(C)C(=O)Nc1ccc([N+](=O)[O-])c(C(F)(F)F)c1,69.2%
6,CCOC(=O)c1ncn2c1CN(C)C(=O)c1cc(F)ccc1-2,74.8%
7,CNC(=O)c1ccc(N2C(=S)N(c3ccc(C#N)c(C(F)(F)F)c3)C(=O)C23CCC3)cc1F,45.4%
8,Cc1sc2c(c1C)C(c1ccc(Cl)cc1)=N[C@@H](CC(=O)OC(C)(C)C)c1nnc(C)n1-2,29.2%
9,Cn1c(CCCC(=O)O)nc2cc(N(CCCl)CCCl)ccc21,85.2%
10,O=C(O)C(=O)c1cn(Cc2ccccc2)c2ccc(-c3ccc(OC(F)(F)F)cc3)cc12,77.4%
11,CCCC(C)(COC(N)=O)COC(=O)NC(C)C (stereo not given),119%
12,COc1ccc2c(c1OC)CN1CCc3cc4c(cc3C1C2)OCO4 (stereo not given),10.1%
13,C[C@@H]1[C@@H](C(=O)C[C@H]2O[C@@H]3O[C@]4(C)CC[C@@H]5[C@H](C)CC[C@@H]([C@H]2C)[C@@]35OO4)O[C@@H]2O[C@]3(C)CC[C@H]4[C@H](C)CC[C@@H]1[C@@]24OO3,8.22%
14,CNC(=O)N1N=C(c2ccc(N)cc2)c2cc3c(cc2CC1C)OCO3 (stereo not given),67.9%
15,CN(C)CCN(C)CCc1ccc(Cl)c(Cl)c1,18.2%
16,CCn1cc(C(=O)O)c(=O)c2cc(F)c(N3CCNCC3)cc21,42.3%
17,O=NN(CCCl)C(=O)NC1CCCCC1,72.9%
18,O=P1(NCCCl)OCCCN1CCCl (stereo not given),110%
19,CN1CCN(C(=O)O[C@H]2c3nccnc3C(=O)N2c2ccc(Cl)cn2)CC1,86.8%
